Experimental findings from the antibiotic and cytotoxicity screens of Wong et al. (2023) are described below.

Screen size: about 39,000 compounds; about 3,300 (8.5%) were called active. The full list was thinned out, with actives kept by preference.

This assay deals with HepG2. The assay is described as follows: cytotoxicity call (relative viability < 0.9). As to conditions: 10 µM.
With `Cc1ccc(S(=O)(=O)N2C[C@H](O)COC[C@@H]3O[C@@H](CC(=O)NCc4ccc(Cl)c(Cl)c4)CC[C@H]32)cc1`, the cytotoxicity call is “inactive”.
As for `Cc1ccc(S(=O)(=O)N(C)C[C@H]2Oc3ccc(NC(=O)Nc4ccc(C(F)(F)F)cc4)cc3C(=O)N([C@H](C)CO)C[C@@H]2C)cc1`, the cytotoxicity call was “inactive”.
Turning to `C[C@@H]1CN([C@@H](C)CO)C(=O)CCCn2nncc2CO[C@H]1CN(C)S(=O)(=O)c1ccc(Cl)cc1`, the cytotoxicity call was “inactive”.
Regarding `COc1ccc(NC(=O)N(C)C[C@H]2Oc3ccc(NC(=O)Cn4cnnn4)cc3CC(=O)N([C@@H](C)CO)C[C@@H]2C)cc1`, the cytotoxicity call was “inactive”.
Turning to `C[C@@H]1CN([C@@H](C)CO)S(=O)(=O)c2ccc(-c3ccc(C(=O)N(C)C)cc3)cc2O[C@H]1CN(C)C(=O)C1CC1`, the cytotoxicity call was “inactive”.
As for `C[C@@H]1CCCCO[C@@H](CN(C)Cc2ccc(C(F)(F)F)cc2)[C@H](C)CN([C@H](C)CO)C(=O)c2cc(NS(=O)(=O)c3cccs3)ccc2O1`, the cytotoxicity call was “active”.
The same measure for `Cc1ccc(S(=O)(=O)Nc2ccc3c(c2)C(=O)N([C@H](C)CO)C[C@@H](C)[C@@H](CN(C)Cc2ccc(Cl)c(Cl)c2)OCCCC[C@H](C)O3)cc1`: “inactive”.
Then `C[C@H]1CN([C@@H](C)CO)C(=O)Cc2cc(NC(=O)Nc3ccccc3)ccc2O[C@@H]1CN(C)Cc1ccc(Oc2ccccc2)cc1`, with “active”; and `C[C@H]1CN([C@@H](C)CO)C(=O)c2cc(NC(=O)Nc3cccc4ccccc34)ccc2O[C@@H]1CN(C)CC1CCCCC1`, with “inactive”; and `Cc1cccc2c3c(ccc12)C1=C(C(=O)C3=O)C(C)CO1` (stereo unspecified), with “active”.
`COc1ccc(-c2cc(=O)c3c(OC)cc(OC)cc3o2)cc1`: the cytotoxicity call was “inactive”.
Consider `C[C@@H]1CN([C@H](C)CO)C(=O)c2cc(NS(=O)(=O)c3ccc(Cl)cc3)ccc2O[C@H]1CN(C)Cc1ccc(Oc2ccccc2)cc1`, for which the cytotoxicity call was “active”.
Then `C[C@H](CO)N1C[C@H](C)[C@H](CN(C)C(=O)NC2CCCCC2)Oc2ccc(NC(=O)Nc3cccc4ccccc34)cc2CC1=O`, with “inactive”.
With `C[C@H](CO)N1C[C@H](C)[C@H](CN(C)C(=O)NC2CCCCC2)Oc2c(NS(=O)(=O)c3cn(C)cn3)cccc2C1=O`, the cytotoxicity call is “inactive”.
Regarding `Cc1noc(C)c1S(=O)(=O)Nc1cccc2c1O[C@H](CN(C)S(=O)(=O)c1ccc(Cl)cc1)[C@H](C)CN([C@H](C)CO)C2=O`, the cytotoxicity call is “inactive”.
Regarding `C[C@@H]1CCCCO[C@H](CN(C)Cc2ccccc2)[C@@H](C)CN([C@H](C)CO)C(=O)c2cc(NC(=O)c3ccccc3)ccc2O1`, the cytotoxicity call was “inactive”.
For `C[C@@H]1CN([C@H](C)CO)C(=O)c2cc(-c3cccc(C(=O)N(C)C)c3)cnc2O[C@H]1CN(C)S(=O)(=O)c1ccc(F)cc1`, the cytotoxicity call is “inactive”.
Regarding `NC(=O)NCC#Cc1ccc2c(c1)[C@]1(C(=O)N2)[C@H](C(=O)N2CCN(c3ncccn3)CC2)[C@H]2C(=O)O[C@H](c3ccccc3)[C@H](c3ccccc3)N2[C@@H]1c1ccccc1OCCO`, the cytotoxicity call was “inactive”.
As for `C[C@@H]1CN([C@H](C)CO)C(=O)c2cc(NC(=O)Nc3ccccc3)ccc2O[C@@H]1CN(C)C(=O)Nc1ccc(C(F)(F)F)cc1`, the cytotoxicity call was “inactive”.
Turning to `COc1ccc(NC(=O)Nc2ccc3c(c2)C(=O)N([C@H](C)CO)C[C@@H](C)[C@@H](CN(C)Cc2ccc(C(F)(F)F)cc2)O3)cc1`, the cytotoxicity call was “inactive”.
Consider `C[C@H]1CN([C@@H](C)CO)C(=O)c2cccc(NC(=O)C3CCOCC3)c2O[C@H]1CN(C)C(=O)NC1CCCCC1`, for which the cytotoxicity call was “inactive”.
On to `C[C@H](CO)N1C[C@H](C)[C@@H](CN(C)Cc2ccc(C(F)(F)F)cc2)Oc2c(NC(=O)Nc3ccc4c(c3)OCO4)cccc2C1=O`, for which the cytotoxicity call was “inactive”.
The same measure for `Cc1cc(C(=O)Nc2cccc3c2O[C@@H](CN(C)Cc2ccc4c(c2)OCO4)[C@@H](C)CN([C@@H](C)CO)C3=O)n(C)n1`: “inactive”; for `C[C@@H]1CCCCO[C@@H](CN(C)Cc2ccc3c(c2)OCO3)[C@@H](C)CN([C@@H](C)CO)C(=O)c2cc(NC(=O)Nc3ccc4c(c3)OCO4)ccc2O1`: “active”.
As to `C[C@@H]1CN([C@@H](C)CO)C(=O)c2cc(NC(=O)Nc3ccc(C(F)(F)F)cc3)ccc2O[C@@H](C)CCCCO[C@@H]1CN(C)S(=O)(=O)c1cccs1`, the cytotoxicity call is “inactive”.
Turning to `C[C@@H]1CN([C@H](C)CO)C(=O)Cc2cc(NS(=O)(=O)c3ccccc3)ccc2O[C@@H]1CN(C)S(=O)(=O)c1cccs1`, the cytotoxicity call is “inactive”.
Regarding `COc1ccc(S(=O)(=O)N(C)C[C@H]2Oc3ccc(NS(=O)(=O)c4ccccc4)cc3CC(=O)N([C@H](C)CO)C[C@@H]2C)cc1`, the cytotoxicity call was “inactive”.
For `C[C@H](CO)N1C[C@H](C)[C@H](CN(C)S(=O)(=O)c2cccs2)OCCCC[C@H](C)Oc2ccc(NS(=O)(=O)c3ccc(Cl)cc3)cc2C1=O`, the cytotoxicity call was “inactive”.
Then `Oc1ccccc1CNc1ccc(C2CCCCC2)cc1`, with “inactive”; and `C[C@H](CO)N1C[C@H](C)[C@H](CN(C)Cc2ccc3c(c2)OCO3)Oc2ccc(NC(=O)C3CC3)cc2C1=O`, with “inactive”.
Turning to `C[C@H]1CN([C@@H](C)CO)C(=O)Cc2cc(NS(=O)(=O)c3ccccc3)ccc2O[C@H]1CN(C)S(C)(=O)=O`, the cytotoxicity call is “inactive”.
`COc1ccc(NC(=O)Nc2ccc3c(c2)C(=O)N([C@H](C)CO)C[C@H](C)[C@@H](CN(C)S(=O)(=O)c2cccs2)OCCCC[C@H](C)O3)cc1`: the cytotoxicity call was “inactive”.
As to `CCCCC(CC)COC(=O)C=Cc1ccc(OC)cc1` (stereo unspecified), the cytotoxicity call was “inactive”.
On to `Cn1cnc(S(=O)(=O)N[C@@H]2C=C[C@H](CC(=O)NCC3CC3)O[C@H]2CO)c1`, for which the cytotoxicity call was “inactive”.
In the case of `C[C@@H]1CN([C@H](C)CO)S(=O)(=O)c2ccc(C3=CCCC3)cc2O[C@H]1CN(C)C(=O)C1CCOCC1`, the cytotoxicity call is “inactive”.
For the molecule `C[C@@H]1CCCCO[C@H](CN(C)CC2CCCCC2)[C@@H](C)CN([C@H](C)CO)C(=O)c2cc(NS(=O)(=O)c3ccc(F)cc3)ccc2O1`, the cytotoxicity call was “inactive”.
For `C[C@@H]1CN([C@@H](C)CO)C(=O)c2cc(NC(=O)Cc3ccccc3)ccc2O[C@@H](C)CCCCO[C@H]1CN(C)C(=O)C1CCCCC1`, the cytotoxicity call is “inactive”.
As to `C[C@@H]1CCCCO[C@@H](CN(C)CC2CCCCC2)[C@@H](C)CN([C@@H](C)CO)C(=O)c2cc(NC(=O)C3CCCCC3)ccc2O1`, the cytotoxicity call is “active”.
Turning to `C[C@H]1CN([C@@H](C)CO)C(=O)c2cc(NC(=O)NC3CCCCC3)ccc2O[C@H]1CN(C)C(=O)Nc1cccc2ccccc12`, the cytotoxicity call was “active”.
Regarding `C[C@@H]1CN([C@H](C)CO)C(=O)c2cc(NS(=O)(=O)c3ccc(F)cc3)ccc2O[C@@H]1CN(C)S(=O)(=O)c1ccc(F)cc1`, the cytotoxicity call was “inactive”.
For the molecule `O=C1OCC=C[C@H]2O[C@@]34C=CCN(CCN5CCOCC5)C(=O)[C@H]3N(CCCCCCO)C(=O)[C@@H]4[C@@H]12`, the cytotoxicity call is “inactive”.
The same measure for `Cc1ccc(S(=O)(=O)Nc2ccc3c(c2)C(=O)N([C@@H](C)CO)C[C@@H](C)[C@@H](CN(C)S(=O)(=O)c2c(C)noc2C)O3)cc1`: “inactive”; for `C[C@@H]1CCCCO[C@@H](CN(C)C(=O)c2ccncc2)[C@@H](C)CN([C@@H](C)CO)C(=O)c2cc(NC(=O)C3CCCCC3)ccc2O1`: “inactive”; for `C[C@@H]1CCCCO[C@@H](CN(C)C(=O)Nc2cccc3ccccc23)[C@H](C)CN([C@H](C)CO)C(=O)c2cc(NC(=O)Cc3ccccc3)ccc2O1`: “inactive”.
With `O=C(C[C@@H]1C[C@H]2c3cc(NC(=O)Cc4ccncc4)ccc3O[C@H]2[C@@H](CO)O1)NCc1cccc(F)c1`, the cytotoxicity call is “inactive”.
In the case of `COc1ccc(S(=O)(=O)N(C)C[C@H]2Oc3ccc(NS(C)(=O)=O)cc3CC(=O)N([C@@H](C)CO)C[C@@H]2C)cc1`, the cytotoxicity call is “inactive”.
Then `C[C@@H]1CCCCO[C@@H](CN(C)Cc2ccc(Cl)c(Cl)c2)[C@H](C)CN([C@H](C)CO)C(=O)c2cc(NC(=O)Nc3ccc4c(c3)OCO4)ccc2O1`, with “inactive”.
For `Cc1noc(C)c1NC(=O)N(C)C[C@@H]1OCCCC[C@H](C)Oc2ccc(NS(=O)(=O)c3ccc(F)cc3)cc2C(=O)N([C@@H](C)CO)C[C@@H]1C`, the cytotoxicity call is “inactive”.
Consider `Cc1noc(C)c1S(=O)(=O)N(C)C[C@H]1OCCCC[C@H](C)Oc2ccc(N(C)C)cc2C(=O)N([C@H](C)CO)C[C@@H]1C`, for which the cytotoxicity call is “inactive”.
With `CC(C)NC(=O)Nc1ccc2c(c1)CC(=O)N([C@H](C)CO)C[C@H](C)[C@@H](CN(C)S(=O)(=O)c1cn(C)cn1)O2`, the cytotoxicity call was “inactive”.
On to `Cc1ccc(S(=O)(=O)N(C)C[C@@H]2Oc3ccc(NC(=O)Cn4cnnn4)cc3CC(=O)N([C@H](C)CO)C[C@@H]2C)cc1`, for which the cytotoxicity call is “inactive”.
The same measure for `COc1ccc(S(=O)(=O)Nc2ccc3c(c2)C(=O)N([C@@H](C)CO)C[C@@H](C)[C@@H](CN(C)C(=O)Nc2c(C)noc2C)OCCCC[C@H](C)O3)cc1`: “inactive”; for `C[C@H]1CN([C@@H](C)CO)C(=O)Cc2cc(NC(=O)Nc3ccc4c(c3)OCO4)ccc2O[C@@H]1CN(C)C(=O)Nc1ccc(C(F)(F)F)cc1`: “inactive”.
As to `C[C@@H]1CCCCO[C@@H](CN(C)Cc2ccc(C(F)(F)F)cc2)[C@H](C)CN([C@H](C)CO)C(=O)c2cc(NC(=O)NC3CCCCC3)ccc2O1`, the cytotoxicity call was “active”.
With `C[C@H](CO)N1C[C@H](C)[C@@H](CN(C)S(=O)(=O)c2cccs2)OCCCC[C@H](C)Oc2ccc(NC(=O)Nc3ccc(F)cc3)cc2C1=O`, the cytotoxicity call is “inactive”.
As to `CNC(=O)C[C@H]1Nc2ccccc2NC1=O`, the cytotoxicity call is “inactive”.
For the molecule `C[C@H]1CCCCO[C@@H](CN(C)Cc2ccc(C(F)(F)F)cc2)[C@@H](C)CN([C@@H](C)CO)C(=O)c2cc(NC(=O)Nc3ccc(C(F)(F)F)cc3)ccc2O1`, the cytotoxicity call is “active”.
Regarding `C[C@@H]1CN([C@@H](C)CO)C(=O)c2cc(NC(=O)Cc3ccccc3)ccc2O[C@@H](C)CCCCO[C@@H]1CN(C)S(=O)(=O)c1ccc(Cl)cc1`, the cytotoxicity call was “inactive”.
For the molecule `COc1ccc(NC(=O)Nc2ccc3c(c2)C(=O)N([C@@H](C)CO)C[C@@H](C)[C@H](CN(C)C(=O)NC(C)C)OCCCC[C@@H](C)O3)cc1`, the cytotoxicity call is “inactive”.
The same measure for `C[C@H](NC(=O)c1c(N)nn2cccnc12)c1cc2cccc(C#Cc3cnn(C)c3)c2c(=O)n1-c1ccccc1`: “active”; for `C[C@H](CO)N1C[C@H](C)[C@@H](CN(C)Cc2ccc(Cl)c(Cl)c2)Oc2ccc(NS(=O)(=O)c3ccc(Cl)cc3)cc2C1=O`: “active”.
For `C[C@@H](N)c1nc2c(s1)CCCC2`, the cytotoxicity call was “inactive”.
Then `CC(C)(C)[S@](=O)N1Cc2cc(C(=O)NCCN3CCCCC3)nc(-c3cccc(-c4ccc(C#N)cc4)c3)c2[C@@H]1CCO`, with “inactive”; and `C[C@@H]1CN([C@H](C)CO)C(=O)c2cc(NC(=O)Nc3ccccc3)ccc2O[C@@H](C)CCCCO[C@@H]1CN(C)S(=O)(=O)c1ccccc1`, with “inactive”.
Then `CC(C)(C)OC(=O)C[C@@H]1CC=CC[C@@H](CC(=O)NCCO)C(=O)N[C@@H](Cc2c[nH]c3ccccc23)COC1=O`, with “inactive”; and `COc1ccc(S(=O)(=O)N(C)C[C@H]2Oc3ccc(NC(=O)CCN4CCOCC4)cc3C(=O)N([C@@H](C)CO)C[C@@H]2C)cc1`, with “inactive”.
